Results published in PubChem BioAssay (NCI).
About 83,000 compounds went through this panel and 20% of them were active in at least one assay; those are over-represented in the sample as a whole.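 Cell lines were cultured in 96-well plates, exposed to a single compound concentration, and assessed for percent growth 48 hours later.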 Unmarked numbers belong to inactive results. Activity calls are given as the source filed them. Rule for the calls: active = growth percent below 10; inactive = the rest.

Legend:
Test in all cases: NCI-60 one-dose screen, 48 h (100 = growth as untreated, 0 = no growth, -100 = all killed)
Conditions in all cases: 10 µM unless noted
NCI-H23 lung = tested on: NCI-H23 lung
NCI-H226 lung = tested on: NCI-H226 lung
NCI-H322M lung = tested on: NCI-H322M lung
NCI-H460 lung = tested on: NCI-H460 lung
HOP-92 NSCLC = tested on: HOP-92 NSCLC
NCI-H522 lung = tested on: NCI-H522 lung
A549/ATCC NSCLC = tested on: A549/ATCC NSCLC
786-0 renal = tested on: 786-0 renal
COLO 205 colon = tested on: COLO 205 colon
DU-145 prostate = tested on: DU-145 prostate
K-562 leukemia = tested on: K-562 leukemia
MALME-3M melanoma = tested on: MALME-3M melanoma
MDA-MB-231 breast = tested on: MDA-MB-231 breast
SF-268 CNS = tested on: SF-268 CNS
SF-295 CNS = tested on: SF-295 CNS
SF-539 CNS = tested on: SF-539 CNS
UACC-257 melanoma = tested on: UACC-257 melanoma
M14 melanoma = tested on: M14 melanoma
RXF 393 renal = tested on: RXF 393 renal

**Q.** With `CCN(CC)CCSCCCNc1c(C)cnc2cc(Cl)ccc12` as the molecule, how does the growth (NCI-H23 lung) read?
**A.** 89.8%

**Q.** What about the growth (NCI-H226 lung) of the same molecule?
**A.** 100%

**Q.** And the growth (NCI-H322M lung)?
**A.** 90.8%

**Q.** And the growth (NCI-H460 lung)?
**A.** 96.8%

**Q.** What about the growth (HOP-92 NSCLC) of the same molecule?
**A.** 81.6%

**Q.** And the growth (NCI-H522 lung)?
**A.** 102%

**Q.** What about the growth (A549/ATCC NSCLC) of the same molecule?
**A.** 95.9%

**Q.** And the growth (786-0 renal)?
**A.** 82.7%

**Q.** And the growth (COLO 205 colon)?
**A.** 61.4%

**Q.** What about the growth (DU-145 prostate) of the same molecule?
**A.** 88.2%

**Q.** What about the growth (K-562 leukemia) of the same molecule?
**A.** 5.33% (active)

**Q.** And the growth (MALME-3M melanoma)?
**A.** 87%

**Q.** And the growth (MDA-MB-231 breast)?
**A.** 61.9%

**Q.** What about the growth (SF-268 CNS) of the same molecule?
**A.** 81%

**Q.** And the growth (SF-295 CNS)?
**A.** 90.5%

**Q.** What about the growth (SF-539 CNS) of the same molecule?
**A.** 71%

**Q.** What about the growth (UACC-257 melanoma) of the same molecule?
**A.** 113%

**Q.** What about the growth (M14 melanoma) of the same molecule?
**A.** 89.5%

**Q.** `C#Cc1cccc(NC(=O)Nc2ccc(NC(=O)CCl)cc2)c1` was tested. Which growth (NCI-H23 lung) did it give?
**A.** -66.6% [8.25 µM] (active)

**Q.** What about the growth (NCI-H226 lung) of the same molecule?
**A.** -27.4% [8.25 µM] (active)

**Q.** And the growth (NCI-H322M lung)?
**A.** 86.8% [8.25 µM]

**Q.** What about the growth (NCI-H460 lung) of the same molecule?
**A.** -23.9% [8.25 µM] (active)

**Q.** And the growth (HOP-92 NSCLC)?
**A.** -66.5% [8.25 µM] (active)

**Q.** And the growth (NCI-H522 lung)?
**A.** -70.8% [8.25 µM] (active)

**Q.** What about the growth (A549/ATCC NSCLC) of the same molecule?
**A.** 45.3% [8.25 µM]

**Q.** And the growth (786-0 renal)?
**A.** -71.5% [8.25 µM] (active)

**Q.** What about the growth (COLO 205 colon) of the same molecule?
**A.** -58.2% [8.25 µM] (active)

**Q.** What about the growth (DU-145 prostate) of the same molecule?
**A.** 22.3% [8.25 µM]

**Q.** What about the growth (K-562 leukemia) of the same molecule?
**A.** 3.37% [8.25 µM] (active)

**Q.** And the growth (MALME-3M melanoma)?
**A.** -80.5% [8.25 µM] (active)

**Q.** And the growth (MDA-MB-231 breast)?
**A.** -72.6% [8.25 µM] (active)

**Q.** And the growth (SF-268 CNS)?
**A.** -82.9% [8.25 µM] (active)

**Q.** What about the growth (SF-295 CNS) of the same molecule?
**A.** 79.5% [8.25 µM]

**Q.** And the growth (SF-539 CNS)?
**A.** -99.6% [8.25 µM] (active)

**Q.** And the growth (UACC-257 melanoma)?
**A.** 35.1% [8.25 µM]

**Q.** And the growth (M14 melanoma)?
**A.** 4.51% [8.25 µM] (active)

**Q.** Which results are given for `CC1NC(=S)NC(=O)/C1=C/c1cc(=O)oc2c1ccc1ccccc12` (stereo not drawn)?
**A.** growth (NCI-H23 lung): 93.8%; growth (NCI-H226 lung): 86.1%; growth (NCI-H322M lung): 101%; growth (NCI-H460 lung): 102%; growth (HOP-92 NSCLC): 75.9%; growth (A549/ATCC NSCLC): 81.3%; growth (786-0 renal): 107%; growth (COLO 205 colon): 104%; growth (DU-145 prostate): 108%; growth (K-562 leukemia): 94.6%; growth (MALME-3M melanoma): 90.9%; growth (MDA-MB-231 breast): 95.1%; growth (RXF 393 renal): 101%; growth (SF-268 CNS): 97%; growth (SF-295 CNS): 100%; growth (SF-539 CNS): 96.8%; growth (UACC-257 melanoma): 80.5%; growth (M14 melanoma): 94.9%

**Q.** Which growth (NCI-H23 lung) does the source give for `COc1cc2nc(-c3ccc(C(F)(F)F)cc3)cc(OCCN3CCC(O)CC3)c2cc1OC` here?
**A.** 88.9%

**Q.** What about the growth (NCI-H226 lung) of the same molecule?
**A.** 56.3%

**Q.** And the growth (NCI-H322M lung)?
**A.** 68.8%

**Q.** What about the growth (NCI-H460 lung) of the same molecule?
**A.** 44.5%

**Q.** What about the growth (HOP-92 NSCLC) of the same molecule?
**A.** 71.2%

**Q.** What about the growth (NCI-H522 lung) of the same molecule?
**A.** 79.6%

**Q.** What about the growth (A549/ATCC NSCLC) of the same molecule?
**A.** 79.2%

**Q.** What about the growth (786-0 renal) of the same molecule?
**A.** 78.7%

**Q.** What about the growth (COLO 205 colon) of the same molecule?
**A.** 35.7%

**Q.** What about the growth (DU-145 prostate) of the same molecule?
**A.** 58.8%

**Q.** And the growth (K-562 leukemia)?
**A.** 61.3%

**Q.** And the growth (MALME-3M melanoma)?
**A.** 83.6%

**Q.** And the growth (MDA-MB-231 breast)?
**A.** 49.1%

**Q.** And the growth (RXF 393 renal)?
**A.** 61.2%

**Q.** And the growth (SF-268 CNS)?
**A.** 70%

**Q.** What about the growth (SF-295 CNS) of the same molecule?
**A.** 80.4%

**Q.** And the growth (SF-539 CNS)?
**A.** 76.8%

**Q.** And the growth (UACC-257 melanoma)?
**A.** 92.3%

**Q.** And the growth (M14 melanoma)?
**A.** 25.2%

**Q.** Which growth (NCI-H23 lung) does the source give for `C=CCn1c(SCC(=O)Nc2ccc(C(=O)/C=C/c3cc(OC)c(OC)c(OC)c3)cc2)nnc1-c1cc(-c2ccc(S(C)(=O)=O)cc2)nc2ccccc12` here?
**A.** 85.6%

**Q.** And the growth (NCI-H226 lung)?
**A.** 85.3%

**Q.** What about the growth (NCI-H322M lung) of the same molecule?
**A.** 93.5%

**Q.** What about the growth (NCI-H460 lung) of the same molecule?
**A.** 97.2%

**Q.** And the growth (HOP-92 NSCLC)?
**A.** 112%

**Q.** What about the growth (NCI-H522 lung) of the same molecule?
**A.** 86.5%

**Q.** What about the growth (A549/ATCC NSCLC) of the same molecule?
**A.** 99.4%

**Q.** And the growth (786-0 renal)?
**A.** 93.6%

**Q.** And the growth (COLO 205 colon)?
**A.** 111%

**Q.** What about the growth (DU-145 prostate) of the same molecule?
**A.** 94.5%

**Q.** And the growth (K-562 leukemia)?
**A.** 50.5%

**Q.** And the growth (MALME-3M melanoma)?
**A.** 89.3%

**Q.** And the growth (MDA-MB-231 breast)?
**A.** 77.7%

**Q.** And the growth (RXF 393 renal)?
**A.** 60.9%

**Q.** What about the growth (SF-268 CNS) of the same molecule?
**A.** 86.9%

**Q.** What about the growth (SF-295 CNS) of the same molecule?
**A.** 97.4%

**Q.** What about the growth (SF-539 CNS) of the same molecule?
**A.** 86%

**Q.** And the growth (UACC-257 melanoma)?
**A.** 102%

**Q.** What about the growth (M14 melanoma) of the same molecule?
**A.** 88.8%

**Q.** What does the source list for `COc1ccc(C(=O)/C=C/c2ccc(OCc3ccccc3)c(OC)c2)cc1OC`?
**A.** growth (NCI-H23 lung): 59.8%; growth (NCI-H226 lung): 75.8%; growth (NCI-H322M lung): 43.2%; growth (NCI-H460 lung): 47%; growth (HOP-92 NSCLC): 11.5%; growth (NCI-H522 lung): 28.9%; growth (A549/ATCC NSCLC): 13.6%; growth (786-0 renal): 87.9%; growth (COLO 205 colon): 74.6%; growth (DU-145 prostate): 36.7%; growth (K-562 leukemia): 20.7%; growth (MALME-3M melanoma): 56.4%; growth (MDA-MB-231 breast): 55.3%; growth (RXF 393 renal): 75.1%; growth (SF-268 CNS): 43.8%; growth (SF-295 CNS): 57.1%; growth (SF-539 CNS): 83.3%; growth (UACC-257 melanoma): 63.2%; growth (M14 melanoma): 83.1%

**Q.** With `CS(=O)(=O)c1ccc(-c2cc(-c3nnc(SCC(=O)Nc4ccc(C(=O)/C=C/c5ccc(Cl)cc5)cc4)n3-c3ccccc3)c3ccccc3n2)cc1` as the molecule, how does the growth (NCI-H23 lung) read?
**A.** 97.8%

**Q.** And the growth (NCI-H226 lung)?
**A.** 94.6%

**Q.** What about the growth (NCI-H322M lung) of the same molecule?
**A.** 89.8%

**Q.** What about the growth (NCI-H460 lung) of the same molecule?
**A.** 99.1%

**Q.** What about the growth (HOP-92 NSCLC) of the same molecule?
**A.** 110%

**Q.** And the growth (NCI-H522 lung)?
**A.** 90%

**Q.** And the growth (A549/ATCC NSCLC)?
**A.** 91.5%

**Q.** And the growth (786-0 renal)?
**A.** 93%

**Q.** What about the growth (COLO 205 colon) of the same molecule?
**A.** 106%

**Q.** What about the growth (DU-145 prostate) of the same molecule?
**A.** 105%

**Q.** What about the growth (K-562 leukemia) of the same molecule?
**A.** 89.9%

**Q.** What about the growth (MALME-3M melanoma) of the same molecule?
**A.** 104%

**Q.** And the growth (MDA-MB-231 breast)?
**A.** 92.1%

**Q.** And the growth (RXF 393 renal)?
**A.** 92.3%

**Q.** What about the growth (SF-268 CNS) of the same molecule?
**A.** 81.7%

**Q.** What about the growth (SF-295 CNS) of the same molecule?
**A.** 96%

**Q.** And the growth (SF-539 CNS)?
**A.** 87.5%

**Q.** And the growth (UACC-257 melanoma)?
**A.** 107%

**Q.** And the growth (M14 melanoma)?
**A.** 97.5%

**Q.** What does the source list for `COc1cc(NCC(C)(O)CN(CC(C)C)CC(C)C)c2nc(C)ccc2c1` (stereo not drawn)?
**A.** growth (NCI-H23 lung): 79.7%; growth (NCI-H226 lung): 74.1%; growth (NCI-H322M lung): 89.3%; growth (NCI-H460 lung): 101%; growth (HOP-92 NSCLC): 79.8%; growth (NCI-H522 lung): 77.6%; growth (A549/ATCC NSCLC): 91%; growth (786-0 renal): 86.6%; growth (COLO 205 colon): 79.5%; growth (DU-145 prostate): 110%; growth (K-562 leukemia): 67.4%; growth (MALME-3M melanoma): 94%; growth (MDA-MB-231 breast): 69.5%; growth (SF-268 CNS): 93.7%; growth (SF-295 CNS): 83.3%; growth (SF-539 CNS): 96.1%; growth (UACC-257 melanoma): 93.1%; growth (M14 melanoma): 91.5%
